Screens: PubChem, National Center for Advancing Translational Sciences (NCATS)
Shown are actives, neighbours in structure and some others; about 19% of the full set was active somewhere.
DT40 TDP1 no CPT: qHTS for Inhibitors of human tyrosyl-DNA phosphodiesterase 1 (TDP1): qHTS in cells in absence of CPT; Potency, µM (highest dose often 46.2 µM), inactives show top-dose activity change, negative = growth inhibition, most hits filed as inhibitors; DT40 Tdp1-/- hTDP1 cells, no CPT, ATP luminescence, 48 h; 420,000 tested, 15% active; further: potency means the concentration at half of the fitted maximal effect; on the % scale 0 is the no-effect control and ±100 the full control effect; nearly all actives have a fitted effect of over 55% in size
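DT40 Tdp1-/-;hTDP1 cells, no CPT (DMSO vehicle only), 400 cells/well; compounds pin-transferred; ≥48 hr, 37 °C; CellTiter-Glo 30 min RT dark, luminescence read.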
TGFb inhibitor: qHTS for Inhibitors of TGF-b | HepG2 CAGA-GFP TGF-b/SMAD3 reporter, GFP fluorescence, 18 h; TGF-beta stimulated, 500 pg/mL final | Potency, µM (highest dose often 46.1 µM), without a hit: at the highest dose activity, negative = inhibition, hits mostly inhibitors | 410,000 tested, 1.2% active; further: potency means the concentration at half of the fitted maximal effect; on the % scale 0 is the no-effect control and ±100 the full control effect; nearly all actives have a fitted effect of over 65% in size
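HEPG2 CAGA-GFP reporter cells (1000/well, DMEM with 1% FBS) received compounds, then recombinant TGF-beta at 500 pg/mL final for 18 hours at 37 degrees C. Per-cell GFP summed per well was normalised to unstimulated and stimulated DMSO controls before curve fitting.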
IL-1B inflam inh: qHTS for Inhibitors of Inflammasome Signaling: IL-1-beta AlphaLISA Primary Screen; THP-1 LPS/ATP IL-1B secretion, AlphaLISA, 16 h; stronger effect = lower value; activity change, % at 57.5 µM; 360,000 tested, 4.7% active; AID 743279, 2014; in the data active means activity change below about -50%; inconclusive means mostly about -30% to -49%; further: on the % scale 0 is the no-effect control and ±100 the full control effect
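Secreted IL-1B measured by AlphaLISA bead assay after 16 h compound exposure of THP-1 cells; compounds (final up to 57.5 uM) added 1 h before LPS (250 ng/mL) and ATP (1.25 mM) stimulation; lower signal means less secretion.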
DT40 TDP1 CPT: qHTS for Inhibitors of human tyrosyl-DNA phosphodiesterase 1 (TDP1): qHTS in cells in presence of CPT; 420,000 tested, 12% active; Potency, µM (top dose mostly 46.2 µM), inactives show top-dose activity change, negative = growth inhibition, most hits filed as inhibitors; chicken DT40 Tdp1-/-;hTDP1 cells + 20 nM CPT, ATP luminescence, 48 h; further: potency means the concentration at half of the fitted maximal effect; on the % scale 0 is the no-effect control and ±100 the full control effect; nearly all actives have a fitted effect of over 55% in size
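Chicken DT40 Tdp1-/- cells stably complemented with human TDP1 were seeded at 400 cells/well in medium containing 20 nM camptothecin, exposed to pin-transferred compounds, and grown at 37 °C for at least 48 hr. Viability was read as ATP luminescence.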
TDP1 block: qHTS Assay for Inhibitors of Tyrosyl-DNA Phosphodiesterase (TDP1) | Potency, µM (highest dose often 130 µM), inactives show at the top dose activity change, negative = inhibition, most hits filed as inhibitors | recombinant TDP1, AlphaScreen DNA substrate cleavage | AID 485290, 2010 | 350,000 tested, 0.28% active | Tyrosyl-DNA phosphodiesterase 1 (Homo sapiens), Q9NUW8; further: potency means the concentration at half of the fitted maximal effect; on the % scale 0 is the no-effect control and ±100 the full control effect; nearly all actives have a fitted effect of over 40% in size
Target sequence (Q9NUW8 whole entry, looked up): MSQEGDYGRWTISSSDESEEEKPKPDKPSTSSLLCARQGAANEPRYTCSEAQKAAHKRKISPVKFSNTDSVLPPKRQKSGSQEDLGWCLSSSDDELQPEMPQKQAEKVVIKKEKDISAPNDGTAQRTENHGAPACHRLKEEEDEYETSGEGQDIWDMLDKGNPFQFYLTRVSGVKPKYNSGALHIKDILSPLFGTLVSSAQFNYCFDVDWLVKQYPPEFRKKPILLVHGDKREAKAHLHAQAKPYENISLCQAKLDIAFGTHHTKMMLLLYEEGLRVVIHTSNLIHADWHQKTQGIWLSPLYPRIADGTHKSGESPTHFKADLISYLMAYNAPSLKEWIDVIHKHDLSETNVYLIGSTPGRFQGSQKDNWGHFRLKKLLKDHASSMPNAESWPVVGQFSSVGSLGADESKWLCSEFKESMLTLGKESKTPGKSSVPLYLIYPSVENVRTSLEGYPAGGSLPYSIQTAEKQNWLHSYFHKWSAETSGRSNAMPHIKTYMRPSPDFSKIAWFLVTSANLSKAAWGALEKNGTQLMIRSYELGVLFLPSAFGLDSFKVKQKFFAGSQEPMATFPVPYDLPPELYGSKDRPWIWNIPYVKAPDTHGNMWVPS
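Recombinant E. coli-expressed Tdp1 (1 nM) preincubated with compound 15 min at RT, then 5'-biotin/3'-phosphotyrosine-FITC DNA substrate (15 nM) added for 5 min. AlphaScreen beads (10 ug/ml) added, 10 min RT; tyrosine-FITC cleavage read as signal loss.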
HepG2 tox: qHTS for Inhibitors of TGF-b: Cytotox Counterscreen | HepG2 CAGA-GFP viability, ATP luminescence, 18 h | AID 588856, 2011 | 410,000 tested, 0.76% active | Potency, µM (highest dose often 46.1 µM), without a hit: top-dose activity change, negative = cytotoxicity, hits mostly cytotoxic; further: potency means the concentration at half of the fitted maximal effect
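CellTiter-Glo luminescence gave cytotoxicity after 18 hours at 37 degrees C. The cells were HepG2 CAGA-GFP in 1% FBS DMEM, stimulated with 500 pg/mL TGF-beta after compound addition. %Activity was normalised to no-cell wells (complete cell-killing) and DMSO (no toxicity), and curves were fitted and classified.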
The depositor's hits bear a star; ? = inconclusive; · = no result given; [ ] = remark or other dose. Unless noted, the call rests on the fitted dose curve; in most records, active means well fitted curve in the direction sought with a large enough effect; inconclusive means small, poorly fitted or top-dose-only effect, or another doubt; inactive means no such curve, though single readings can be large; an effect the other way counts as inactive or inconclusive.

SMILES	DT40 TDP1 no CPT	TGFb inhibitor	IL-1B inflam inh	DT40 TDP1 CPT	TDP1 block	HepG2 tox
O=C(Nc1nnc(-c2cc(Cl)ccc2Cl)o1)c1ccc2c(c1)OCCO2	16µM*	4%	·	?	5%	2%
C=C1C(=O)C23C(O)C1CCC2C12CCCC(C)(COC(C)=O)C1C(O)C3(O)OC2 (centres undefined)	0.73µM*	2µM*	0	1µM*	·	3.2µM*
O=C(NC1CCCC1)C1CCN(S(=O)(=O)c2ccccc2)CC1	0%	-1%	5	6%	·	-1%
Cc1cccc(-c2nc(CN3CCCC(C(=O)NCCc4ccc(Cl)cc4)C3)c(C)o2)c1 (centres undefined)	8.2µM*	-23%	·	16µM*	9%	-21%
Cn1c(=O)c2c(nc(CN3CCN(c4ccccc4F)CC3)n2Cc2ccccc2F)n(C)c1=O	5.2µM*	-12%	·	6.5µM*	0%	4%
Cc1ccc(-c2nnc(Nc3cccc(Cl)c3)c3ccccc23)cc1S(=O)(=O)N1CCN(C)CC1	21µM*	?	·	12µM*	·	-1%
CCN(CC)C(=O)C1=C(C)N(Cc2ccc(C(C)(C)C)cc2)C(=O)C(CC(=O)NCc2ccco2)C1 (centres undefined)	23µM*	10%	?	?	·	-9%
COc1ccc(NC(=O)COc2nsnc2N2CCOCC2)c(OC)c1	-10%	0%	4	-26%	3%	-9%
CC1(c2ccc(Cl)cc2)CC(C)(C)N(C(=O)c2ccccc2)c2ccccc21 (centres undefined)	?	?	·	?	-1%	-14%
Cc1ccc(N/C=C/C(=O)c2sc(-c3ccccc3)nc2C)cc1	23µM*	5%	-5	?	3%	4%
COc1ccc(-n2cc(CN(C)CCO)c(-c3cccc(F)c3)n2)cc1	?	1%	-30	-26%	-6%	-27%
Cc1ccccc1Nc1nc(N)nc(C)c1Br	15µM*	12%	-3	?	·	-4%
O=C(CSc1nc(Cc2ccccc2)nc2ccccc12)Nc1ccc2c(c1)OCCO2	?	-6%	-1	-20%	-1%	-36%
COc1cc(/C=C(\C#N)C(=O)Nc2cccc(C(=O)O)c2)ccc1OCc1ccc(F)cc1	-11%	8%	8	-5%	56µM*	-9%
COc1ccccc1/C=C/C(=O)Nc1nc(N)n(-c2ccccc2)n1	-11%	-9%	0	-9%	2%	2%
Cc1cnc(NC(=O)c2cccs2)s1	-25%	-22%	-99*	-2%	·	-23%
O=c1cc(-c2ccc(F)cc2)nc(SCc2nc(-c3cccc(C(F)(F)F)c3)no2)[nH]1	-11%	1%	·	-15%	-3%	5%
c1cc2c(c(CC3CO3)c1CC1CO1)OCCOCCOCCOCCO2 (centres undefined)	2.3µM*	-15%	6	2.1µM*	·	-17%
c1nc(NC2CCCCCC2)c2[nH]cnc2n1	23µM*	-2%	-3	10µM*	5%	-25%
Cc1nn(-c2ccccc2)c(C)c1NC(=O)COC(=O)C1CC(=O)N(CCc2ccccc2)C1 (centres undefined)	1%	5%	8	12%	5%	14%
[O-]/C(=C(\C(=S)Nc1ccc(SC(F)F)cc1)[n+]1ccccc1)c1cc(Cl)ccc1Cl	16µM*	-21%	-24	16µM*	5%	10%
COC(=O)[C@]12CCCCC=C1N(Cc1cccc3ccccc13)C(=O)[C@H](CC(=O)N1CCN(C(=O)c3ccco3)CC1)C2	?	·	-19	?	·	·
COc1ccc(NC(=O)c2cc(S(=O)(=O)N3CCCC(C)C3)cn2C)c(OC)c1 (centres undefined)	0%	3%	·	-6%	5%	1%
CCCc1cc(NCCCN(C)C)n2c(nc3ccccc32)c1C#N	?	15%	-5	-5%	·	-33%
Cc1ccc(C(=O)/C=C/c2ccc(-c3ccc(C)cc3)o2)cc1	5.2µM*	5%	-14	5.2µM*	4%	-37%
SMILES	DT40 TDP1 no CPT	TGFb inhibitor	IL-1B inflam inh	DT40 TDP1 CPT	TDP1 block	HepG2 tox
COc1cccc(NC(=O)N(Cc2c[nH]c3ccccc23)C2CCCCCC2)c1	9.2µM*	?	·	12µM*	5%	-54%
Cc1cc(C)nc(-n2ncc3c2CC(c2ccccc2)CC3=O)n1 (centres undefined)	?	?	90	-16%	2%	7%
CCc1ccc(-c2cc(N)n(-c3ccccc3)n2)cc1	0%	8%	-22	-18%	6%	-16%
O=C(Cn1c(=O)nc(-c2ccccc2)c2ccccc21)Nc1cccc(C(F)(F)F)c1	2%	3%	·	-1%	4%	0%
Cc1cccn2c(=O)c3cc(C#N)c(=NC(=O)c4ccncc4)n(CCCOC(C)C)c3nc12	16µM*	7%	-19	18µM*	3%	0%
CCc1ccc(S(=O)(=O)c2cn(C)c3cc(N4CCOCC4)c(F)cc3c2=O)cc1	-29%	16%	·	-29%	-5%	11%
CCc1cccc(CC)c1NC(=O)/C(C#N)=C/c1ccccc1C(F)(F)F	21µM*	13µM*	-99*	?	3%	-95%
CC(C)(CN1CCN(Cc2ccccc2)CC1)NS(=O)(=O)c1ccc(Cl)cc1	18µM*	?	-25	16µM*	·	-48%
Cc1nc2ccccc2c2oc(C(=O)NCCN3CCCCC3C)cc12 (centres undefined)	16µM*	11%	-25	?	0%	-19%
CCn1cc(S(=O)(=O)c2cc(C)cc(C)c2)c(=O)c2cc(F)c(N3CCC(C)CC3)cc21	?	-2%	·	-101%	4%	7%
N#C/C(=C(/O)c1cccc(F)c1)c1nc2ccccc2s1	12µM*	-27%	-59*	21µM*	5%	-7%
CC(=O)N1CCc2c(sc(NC(=O)C3COc4ccccc4O3)c2C(N)=O)C1 (centres undefined)	?	0%	-22	21µM*	4%	-21%
Cc1cccc(-c2nc(S(=O)(=O)c3ccccc3)c(N3CCN(c4ccccc4)CC3)o2)c1	7.3µM*	1%	·	18µM*	1%	0%
CN1CCN(c2ncc3ncc(=O)n(-c4ccccc4)c3n2)CC1	-12%	·	·	1%	·	·
CCOc1ccc(C(C)=O)cc1COC(=O)c1ccc2c(c1)NC(=O)CS2	?	?	21	?	0%[56.1 µM]	-36%
N#C/C(=C\c1ccc(OCc2ccc(Br)cc2)cc1)C(=O)Nc1cccc(C(=O)O)c1	-5%	-25%	-21	25%	22µM*	-30%
COc1cccc(N2CCN(CC(=O)C34CC5CC(CC(C5)C3)C4)CC2)c1	-16%	0%	0	3%	3%	-4%
CCn1nc(C(=O)Nc2nc(-c3ccccn3)cs2)c2ccccc2c1=O	3.3µM*	?	1	2.9µM*	0%	-38%
